Most compounds without a hit are left out; they make up all but 2.4% or so of the library.
CHO-K1 Ca ag = nonselective activator or artifact in parental CHO-K1 cells; Fluo-8 calcium fluorescence; scaled to maximal ATP response, vehicle zero; activation, % at 3 µM; 0.48% of 360,000 active; in the data active = activation above about 15%;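 note: untransfected CHO-K1 host cells lacking M1 receptor as counterscreen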
M1 PAM = potentiates human M1 receptor response to acetylcholine; CHO-K1 hM1, Fluo-8 calcium fluorescence, ACh EC20; 0% = ACh EC20, 100% = maximal ACh; activation, % at 3 µM; 0.088% of 360,000 active; AID 588819; in the data active = activation above about 19%, passing the limit was not always enough
Target sequence (P11229 whole entry, looked up): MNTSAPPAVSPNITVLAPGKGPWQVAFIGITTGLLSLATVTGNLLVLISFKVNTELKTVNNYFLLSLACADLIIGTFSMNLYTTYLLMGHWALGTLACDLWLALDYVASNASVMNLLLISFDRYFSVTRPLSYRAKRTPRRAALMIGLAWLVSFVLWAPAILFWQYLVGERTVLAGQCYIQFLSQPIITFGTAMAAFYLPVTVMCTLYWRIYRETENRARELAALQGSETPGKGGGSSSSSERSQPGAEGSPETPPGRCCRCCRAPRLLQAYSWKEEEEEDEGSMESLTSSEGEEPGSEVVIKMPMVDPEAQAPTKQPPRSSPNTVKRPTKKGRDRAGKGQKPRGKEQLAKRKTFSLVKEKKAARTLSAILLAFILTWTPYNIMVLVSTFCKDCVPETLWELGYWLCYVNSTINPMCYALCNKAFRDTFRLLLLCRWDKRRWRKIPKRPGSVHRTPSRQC
CHO-K1 Ca PAM = nonselective activator or artifact in parental CHO-K1 calcium assay; ATP EC20, Fluo-8 calcium fluorescence; 0% at ATP EC20, 100% at ATP max; 0.02% of 360,000 active; AID 602247; activation, % at 3 µM;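 active = activation above the run cutoff, the mean activation of all test compounds plus 3 SD, cut at about 40% in these data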;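 note: peak over basal fluorescence ratio in a 140 s read after ATP addition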
M1 antag = human CHRM1 antagonism. P11229. CHO-K1 hM1, Fluo-8 calcium fluorescence, ACh EC80 antagonist. inhibition, % at 3 µM. 1.3% of 360,000 active;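 active = percent inhibition above its own plate's cutoff, namely the mean of that plate's compound wells plus 3 SD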;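 note: peak over basal fluorescence ratio during 140 s after agonist addition; 0% = ACh EC80 plus DMSO and 100% = DMSO alone without agonist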
CHRM1 agonist = human M1 muscarinic receptor agonism. activation, % at 3 µM. AID 588814. 0.33% of 360,000 active. CHO-K1 hM1, Fluo-8 calcium fluorescence, agonist mode; 0% DMSO, 100% acetylcholine EC100;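 active = activation above the run's mean compound activation plus 3 SD, cut at about 16% in these data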;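 note: peak over basal fluorescence ratio within a 140 s kinetic read after compound addition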
CHO-K1 Ca antag = M1 antagonist counterscreen hit in parental CHO-K1 cells; ATP-induced calcium, Fluo-8 fluorescence; inhibition, % at 3 µM; 0.6% of 360,000 active;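 active = inhibition above a per-plate cutoff, the plate's mean sample inhibition plus 3 SD, cut at about 24% in these data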;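 note: 0% = DMSO plus EC80 ATP and 100% = DMSO alone without ATP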
An asterisk follows results filed as active.

SMILES | CHO-K1 Ca ag | M1 PAM | CHO-K1 Ca PAM | M1 antag | CHRM1 agonist | CHO-K1 Ca antag
CCc1nnc(N/N=C/c2cc(Br)c(O)cc2O)n1N | 1 | 16 | -1 | -18 | -1 | 7
CN(C)CC/C=C1/c2ccccc2Sc2c(O)cc(Cl)cc21 | 2 | -31 | 0 | 97* | -10 | 4
Cc1ccc(-c2nnc(NC(=O)c3ccco3)s2)cc1 | 2 | 5 | 0 | -5 | -1 | -2
Cc1ccsc1C(C(=O)NCc1ccccc1)N(C(=O)c1csnn1)c1ccccc1 (stereo not given) | 2 | -3 | 15 | 4 | -9 | -11
O=C(Nc1ccnn1C1CCN(CCCC2CCCC2)CC1)c1ccccc1Cl | 5 | -17 | -2 | 40* | -4 | -4
COC(=O)Cc1ccc(OC2(C)CCN(Cc3ccccc3OC(F)F)C2)cc1 (stereo not given) | 0 | -22 | 0 | 55* | -9 | 19
CNc1cncc(-c2ccc(C)cc2)n1 | -1 | 2 | -1 | -6 | -3 | 22
NS(=O)(=O)c1ccc(-n2cccc2C=O)cc1 | 18* | 7 | 1 | 2 | -8 | 3
Cn1c(CCN2CCCCC2)nc2cc(NS(=O)(=O)c3ccccc3)ccc21 | 0 | -11 | -7 | 22 | 2 | 12
Cc1nn(C(C)C(=O)NCCCN2CCCCCC2)c(=O)c2c1sc1ccccc12 (stereo not given) | 0 | -21 | 27 | 55* | -6 | -20
O=C(NCC1OCCCN1S(=O)(=O)c1cc(F)ccc1F)C(=O)NC1CCCCCC1 (stereo not given) | 2 | -3 | 2 | 3 | -4 | 32*
CCNC(=O)C1CC(=O)N(CCCc2ccccc2)C(=Nc2ccccc2)S1 (stereo not given) | 19* | 7 | 10 | -12 | -4 | 1
Cc1cc(NC(=O)c2ccc3sc([C@@H]4O[C@H](CO)[C@H](O)[C@H](O)[C@H]4O)nc3c2)n(C)n1 | 0 | 1 | -12 | -3 | -1 | 10
Cc1ccc(-c2nc(CSCC(=O)N3CCOCC3)c(C)o2)cc1 | 1 | 7 | 14 | -8 | -2 | -4
COC(=O)c1ccc(OC(=O)c2ccc(OC)cc2)c(OC)c1 | 2 | 1 | 11 | -4 | -6 | -21
COc1ccc(CNC(=O)COC(=O)c2cc3ccccc3o2)cc1 | 0 | -13 | -20 | 29* | -2 | 21
O=C(CN1CCN(c2ccccc2O)CC1)Nc1ccccc1C(=O)NCCc1ccccc1 | 7 | -12 | -3 | 29 | -2 | 3
CCCc1cc(N2CCCC(C(=O)NCc3ccc4c(c3)OCO4)C2)n2ncnc2n1 (stereo not given) | 0 | 28* | -1 | 7 | -6 | 4
Cc1nc(C)c(C(=O)OCC(=O)NCc2ccccc2)s1 | 1 | 4 | 21 | -4 | -4 | -26
O=C(Nc1cccc(F)c1)C1CCN(S(=O)(=O)c2cccc3nonc23)CC1 | 20* | -11 | 2 | 3 | 3 | -16
O=C(COc1ccccc1)NC(=S)N1CCc2ccccc21 | 0 | -7 | -14 | 11 | -4 | 24*
CCCS(=O)(=O)N1CCN(Cc2ccccc2C(F)(F)F)CC1 | 0 | 7 | -2 | 2 | -4 | -4
CC(C)(C)[C@]1(O)CCN2C[C@H]3c4ccccc4CCc4cccc(c43)[C@@H]2C1 | 2 | 4 | 41* | -32 | 1 | -18
c1ccc(CN2CCCC3(CCCN(Cc4nc(COc5ccccc5)no4)C3)C2)cc1 (stereo not given) | 0 | -28 | 25 | 60* | -10 | -12
CCN(CC)C(=O)C1=C(C)N(Cc2ccc(F)cc2)C(=O)C(CC(=O)NCCCCc2ccccc2)C1 (stereo not given) | 1 | 12 | 22 | -17 | 15 | -17
Fc1cccc(Cc2noc(CN3CCCCC3CCc3ccccn3)n2)c1 (stereo not given) | 1 | 0 | -1 | 1 | -8 | -8

From PubChem BioAssay
